Screens deposited in PubChem BioAssay by National Center for Advancing Translational Sciences (NCATS).
GLP1R cytotox – cytotoxicity counter-screen for GLP-1 receptor inverse agonists; HEK293 cAMP-luciferase reporter cells, luminescence, 24 h; Potency, µM (highest dose often 38.3 µM), usual class: inhibitors; 410,000 compounds, 0.13% hits; AID 624418;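 further: loss of luciferase light is scored as toxicity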
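1536-well qHTS counterscreen of the MLSMR; 200 cells/uL, 12 h pre-incubation, 23 nL cpd, 24 h at 37 deg C 5% CO2, luciferase detection reagent, 12 min RT, luminescence. Inhibition = undesired.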
GLP-1R inv ag – acts as inverse agonist at human GLP-1 receptor; P43220; 410,000 compounds, 1.6% hits; HEK293 GLP-1R CRE-luciferase, luminescence, 24 h; GLP-1R form is constitutively active; AID 624417; Potency, µM (series often up to 38.3 µM), usual class: inhibitors; further: nearly all actives have a fitted effect of over 55% in size
Target sequence (P43220 whole entry, looked up): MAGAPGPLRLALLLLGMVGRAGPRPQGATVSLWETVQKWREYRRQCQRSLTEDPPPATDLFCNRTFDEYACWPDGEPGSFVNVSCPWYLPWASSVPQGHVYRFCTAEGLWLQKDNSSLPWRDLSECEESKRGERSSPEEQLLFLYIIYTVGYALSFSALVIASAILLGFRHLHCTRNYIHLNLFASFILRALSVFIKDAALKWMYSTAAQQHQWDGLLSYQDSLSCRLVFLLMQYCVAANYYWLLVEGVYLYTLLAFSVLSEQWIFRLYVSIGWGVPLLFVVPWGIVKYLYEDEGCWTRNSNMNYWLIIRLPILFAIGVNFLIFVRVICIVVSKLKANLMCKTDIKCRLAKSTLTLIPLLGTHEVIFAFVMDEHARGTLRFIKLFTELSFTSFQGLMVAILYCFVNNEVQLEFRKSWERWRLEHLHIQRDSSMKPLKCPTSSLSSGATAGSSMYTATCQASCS
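Inverse agonists were sought by their lowering of basal cAMP reporter luciferase output in HEK293 cells stably carrying constitutively active human GLP-1R, after 24 h compound treatment.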
BRCA1 expr up – BRCA1 expression activation | 380,000 compounds, 1.1% hits | AID 624202 | MCF7-BRCA1-FFLuc reporter, luminescence, 48 h; response scale: scaled: vehicle 0%, 10 µM genistein 100% | Potency, µM (top dose mostly 46.1 µM), actives largely listed as activators; further: nearly all actives have a fitted effect of over 80% in size
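Cells: MCF7-BRCA1-FFLuc, 2000/well. Exposure: 48 h, 37 °C, 5% CO2. Read: luminescence, 15 min post-substrate. Controls: genistein 10 microM (maximal activation), DMSO (neutral).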
GLP1R ag – agonists of human GLP-1 receptor; P43220; HEK293 GLP-1R CRE-luciferase, luminescence, 4-6 h; cells express a hypersensitive GLP-1R form; Potency, µM (doses to about 45.6 µM), hits mostly activators; 380,000 compounds, 0.007% hits; AID 624172
A number is an active result; - = inactive; ? = inconclusive; . = no result given; [ ] = another dose, or the depositor's remark. Shown are actives, neighbours in structure and some others; about 2.6% of the full set was active somewhere. The call rests on the fitted dose curve; in most records, active means well fitted curve in the direction sought with a large enough effect; inconclusive means small, poorly fitted or top-dose-only effect, or another doubt; inactive means no such curve, though single readings can be large; an effect the other way counts as inactive or inconclusive.

SMILES	GLP1R cytotox	GLP-1R inv ag	BRCA1 expr up	GLP1R ag
O=C(Nc1ccc(OC(F)(F)F)cc1)Nc1cccc([N+](=O)[O-])c1	5.6µM	2.5µM	-	-
c1ccc(C(c2ccccc2)c2noc(CN3CCN(C4CCCC4)CC3)n2)cc1	-	12.6µM	-	-
COc1ccc(CCNC(=O)c2ccc3c(c2)N(Cc2ccc(F)cc2)CCS3)c(OC)c1	-	?	-	-
CC1C/C(=C/c2ccncc2)C(=O)/C(=C/c2ccncc2)C1 (stereo not drawn)	?	?	-	-
O=C(Nc1cccc(Cl)c1)N1CCN2C(=O)c3ccccc3C12c1ccccc1 (stereo not drawn)	?	8.9µM	-	-
O=C(Nc1ccc(Cl)cc1)NC1CCCCC1Cc1ccco1 (stereo not drawn)	-	10µM	-	-
CCOc1cc(/C=C2/C(=O)NN(c3cccc(Cl)c3)C2=O)ccc1O	-	?	-	-
CSc1nnc(-c2ccc(S(=O)(=O)N3CCCCC3)cc2)o1	-	-	-	-
CCN(c1ccccc1)S(=O)(=O)c1ccc(OC)c(NC(=O)Cc2ccc(OC)c(OC)c2)c1	-	-	-	-
O=C(c1cccc(-c2ccco2)c1)N1CCCC(N2CCN(c3ccc(F)cc3)CC2)C1 (stereo not drawn)	-	10µM	-	-
O=C(NCCn1cc(SCc2ccc(F)cc2)c2ccccc21)c1ccccc1F	-	7.9µM	-	-
COc1ccc(CN2C(=O)N(c3ccc(F)cc3)C(=O)C2CC(=O)Nc2cc(OC)cc(OC)c2)cc1 (stereo not drawn)	-	-	.	.
Cc1ccc(C(=O)CC(=O)c2ccccc2)cc1	-	-	5µM	-
O=C1NC[C@H](CCCCN2C[C@H](Cc3ccccc3)N(CCc3ccccc3)C(=O)C2=O)N(CCC2CCCCC2)C1=O	-	?	-	-
O=C(NCc1ccccc1Cl)c1ccc2c(c1)N(Cc1ccccc1)C(=O)CS2	-	?	.	.
CCc1c(C2(O)CCCCC2)[nH]c2c(C(=O)OC)cc(Cl)cc12	-	?	-	-
COc1ccc2c(c1)CC/C2=N\OC(=O)c1ccccc1OC	10µM	-	-	-
CN1C(=O)[C@@](O)(c2cn(C)c3ccccc23)c2cc(Br)ccc21	-	?	.	.
COc1ccccc1N=c1oc2cc(O)ccc2cc1C(N)=O	-	-	10µM	-
Cc1ccc2oc(Nc3nc(-c4ccccc4)cc(=O)[nH]3)nc2c1	-	?	3.5µM	-
CCCCCOc1ccc(CSc2ncn[nH]2)cc1	-	-	2.82µM	-
CC1(C)Cc2c(cnn2-c2ccccc2)-c2c1c1ccccc1n2CC(O)CBr (stereo not drawn)	-	7.1µM	-	-
COc1ccccc1NC(=O)c1cc2c(=O)oc3ccc(C)cc3c2s1	-	-	.	.
CC(C)CCCCCCNC(=S)Nc1ccc(S(=O)(=O)N2CCOCC2)cc1	?	3.5µM	-	-
COC(=O)CCC(=O)NNC(=O)C1CC1(c1ccccc1)c1ccccc1 (stereo not drawn)	-	-	-	-
SMILES	GLP1R cytotox	GLP-1R inv ag	BRCA1 expr up	GLP1R ag
OC(c1ccc2ccccc2c1)c1ncc(-c2ccc(C(F)(F)F)cc2)[nH]1 (stereo not drawn)	-	10µM	-	-
CCc1cc(C(=O)N/N=C/c2ccc(O)cc2)c2ccccc2n1	-	-	-	-
COc1ccc(NC(=O)c2cc3c(s2)-c2c(C)cccc2OC3)cc1Cl	-	-	.	.
CCCCOC(=O)Nc1ccc(N2CCOCC2)cc1	-	-	4.5µM	-
CC1Nc2ncnc(N3CCN(c4ccccc4)CC3)c2N(Cc2ccc(Cl)cc2)C1=O (stereo not drawn)	-	10µM	-	-
CCN(CC(=O)Nc1ccccc1C(F)(F)F)C(=O)C1CSC2(C)CCC(=O)N12 (stereo not drawn)	-	11µM	-	-
CCN(CC)CCn1c(=N)n(CC(O)COc2ccccc2C)c2ccccc21 (stereo not drawn)	?	10µM	.	.
COc1ccc(OCc2nc3ccccc3n2Cc2ccc(C(C)(C)C)cc2)cc1	-	-	4.5µM	-
Cc1ccc(C(=O)C=CC=Cc2ccccc2)cc1	-	-	?	-
Clc1cccc2c1Sc1ccccc1CC2N1CCNCC1 (stereo not drawn)	?	?	-	-
O=C(NCc1ccc2c(c1)CCO2)Nc1ccccc1	-	-	1.8µM	-
O=C(Nc1cccc(Cl)c1)c1cnc[nH]1	-	-	7.94µM	-
O=C(O)c1cnn(-c2nc(-c3ccc(Cl)cc3)cs2)c1C(F)(F)F	-	-	4.47µM	-
COc1cc(/C=N\NC(=O)CC#N)ccc1OC/C=C/c1ccccc1	-	13µM	-	-
COC(=O)[C@@H](Cc1c[nH]c2ccccc12)NC(=O)c1ccc2c(c1)OCO2	-	-	3.5µM	-
COc1ccc(N2CCN(C(=O)c3ccc4c(c3)CCN4S(=O)(=O)c3ccccc3)CC2)cc1	-	?	-	-
CCOC(=O)c1sc(NC(=S)NC(=O)c2ccccc2)c(C(=O)OCC)c1C	-	-	-	-
CC1CN(C(=O)c2ccc(-c3cccc(C(F)(F)F)c3)o2)CC(C)O1 (stereo not drawn)	-	?	-	-
CSc1nc(C)cc(C)c1S(=O)(=O)c1ccccc1C	-	5.01µM	-	-
COc1ccc(S(=O)(=O)N2CCC(C(=O)NC(C)c3ccccc3)CC2)cc1 (stereo not drawn)	-	-	.	.
CCOc1ccc(-c2cc3c(=O)n(CC(=O)Nc4c(C)cccc4C)ccn3n2)cc1	-	-	.	.
O=C(OCc1ccccc1)c1ccc(NCc2cc(O)ccc2O)cc1	5µM	7.1µM	-	-
Nc1ccc(O)c2c(=O)cc(-c3ccccc3Cl)oc12	-	-	2.82µM	-
CC1OC(CCc2cccc(Cl)c2)Cc2[nH][nH]c(=O)c21 (stereo not drawn)	-	-	?	-
Cc1cc(C)nc(CCNC(=O)c2cc(COc3c(F)cccc3F)on2)n1	-	-	-	-
SMILES	GLP1R cytotox	GLP-1R inv ag	BRCA1 expr up	GLP1R ag
Cc1ccc(S(=O)(=O)N2CCCCC2)cc1NC(=O)Cn1ncc(Cl)c(Cl)c1=O	?	10µM	-	-
O=C(Nc1ccc(F)cc1F)c1ccc2ncsc2c1	-	-	5µM	-
Cc1cc(C(=O)Nc2ccc(S(=O)(=O)Nc3onc(C)c3C)cc2)c(C)o1	-	-	-	-
CC(C)(C)C(=O)Nc1nnc(CCc2ccccc2)s1	-	?	4.5µM	-
COc1cc(-c2nn3c(C4CCCCC4)nnc3s2)cc(OC)c1OC	-	-	-	-
CCCCCCCCN1C(=O)[C@H](CC(=O)NCc2ccccc2)C[C@@]2(C(=O)OCC)CCCC=C12	-	?	-	-
COc1cccc(-c2nn(Cc3ccccc3)cc2CO)c1	-	-	13µM	-
COc1ccc(Nc2ncccc2C(=O)Nc2ccccc2)cc1	-	?	-	-
C[C@@H]1CN([C@H](C)CO)C(=O)c2cc(NC(=O)Nc3ccc(C(F)(F)F)cc3)ccc2O[C@H]1CN(C)S(=O)(=O)c1ccc(Cl)cc1	-	3.16µM	-	-
CCCCC(=O)Nc1cnc(NC(=O)c2ccco2)cc1C	-	-	11µM	-
O=C(NCc1ccc2c(c1)OCO2)Nc1ccc(Cl)cc1	-	-	11µM	-
Clc1ccc(C(c2ccccc2)c2c[nH]c3ccccc23)s1 (stereo not drawn)	-	?	-	-
